Source: PubChem BioAssay
TSHR antag: antagonists of human thyroid stimulating hormone receptor | activity change, negative = inhibition, % at 11.5 µM | P16473 | 330,000 tested, 0.2% active | TSHR-expressing cells, TSH-stimulated cAMP HTRF, 2 h; active compounds read low | AID 504810;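 active = activity change below a set negative limit, meaning inhibition stronger than a set level, cut at about -70% in these data; inconclusive = activity change between two set negative limits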; also: % is scaled to controls: 0 for no effect and ±100 for the full control effect
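TSHR-expressing cells, 200/well, pre-treated with compound, then stimulated with EC80 TSH (4nM final) for 2 hours at 37 deg C. cAMP measured by competitive HTRF: anti-cAMP cryptate antibody in lysis buffer plus cAMP-d2, read after 30 minutes at room temperature.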
gsp agonist: agonists of gsp mutant (McCune-Albright syndrome) | gsp mutant cells, cAMP HTRF, 30 min | Potency, µM (top dose mostly 76.9 µM), for the others: top-dose activation (cAMP increase), actives largely listed as activators | 340,000 tested, 0.13% active | AID 624287; active = well fitted activation curve with a large enough effect; inconclusive = small, poorly fitted or top-dose-only effect, or another doubt; inactive = no such curve, though single readings can be large or run the other way; cell line not stated here;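 also: phosphodiesterase inhibitor Ro 20-1724 added with compounds to block cAMP breakdown; potency is read from the fitted curve at half-maximal effect; nearly all actives have a fitted effect of over 60% in size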
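Cells in DMEM/10% FBS with G418 were pretreated with compounds in DMSO plus […] (300 uM stock) for 30 min at 37C. cAMP was measured by HTRF (cAMP-d2 plus anti-cAMP antibody-K) after 30 min at room temperature.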
RXFP1 antagonist: blocks the human relaxin receptor RXFP1; Q9HBX9; HEK293-RXFP1, relaxin-stimulated cAMP HTRF, 30 min; active compounds read low; activity change, negative = inhibition, % at 57.5 µM; 350,000 tested, 0.59% active; AID 1259400;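 active = activity change of -60% or lower, but not beyond a set lower limit; inconclusive = change between -60% and -40%, or beyond the set limit; inactive = change above -40%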; also: % is scaled to controls: 0 for no effect and ±100 for the full control effect
Target sequence (Q9HBX9 whole entry, looked up): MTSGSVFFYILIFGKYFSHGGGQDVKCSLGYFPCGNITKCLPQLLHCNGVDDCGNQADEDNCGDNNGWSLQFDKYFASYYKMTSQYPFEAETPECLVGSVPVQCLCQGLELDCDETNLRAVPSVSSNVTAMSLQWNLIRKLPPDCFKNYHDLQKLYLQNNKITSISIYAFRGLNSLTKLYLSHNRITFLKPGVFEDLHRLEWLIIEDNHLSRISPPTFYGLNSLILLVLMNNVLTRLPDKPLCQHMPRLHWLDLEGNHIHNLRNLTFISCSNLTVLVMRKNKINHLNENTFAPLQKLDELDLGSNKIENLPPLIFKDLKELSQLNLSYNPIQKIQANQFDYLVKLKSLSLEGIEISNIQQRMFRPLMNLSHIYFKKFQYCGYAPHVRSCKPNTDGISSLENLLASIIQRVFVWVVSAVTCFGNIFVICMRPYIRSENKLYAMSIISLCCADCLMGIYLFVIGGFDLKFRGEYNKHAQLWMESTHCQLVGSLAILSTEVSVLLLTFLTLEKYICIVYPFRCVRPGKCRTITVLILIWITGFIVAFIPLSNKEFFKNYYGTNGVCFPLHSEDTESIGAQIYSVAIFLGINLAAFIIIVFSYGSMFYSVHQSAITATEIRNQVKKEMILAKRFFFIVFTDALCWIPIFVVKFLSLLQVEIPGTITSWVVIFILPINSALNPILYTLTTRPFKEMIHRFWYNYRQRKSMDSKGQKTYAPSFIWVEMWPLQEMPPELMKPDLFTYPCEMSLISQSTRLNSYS
gsp antag: antagonizes gsp, the McCune-Albright syndrome mutation; gsp-mutant cells, cAMP HTRF, 30 min; Potency, µM (top dose mostly 76.9 µM), inactives show at the highest dose activity change, negative = inhibition, actives largely listed as inhibitors; 340,000 tested, 0.4% active; AID 624288; calls by dose curve; cell line not stated here;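 also: intracellular cAMP measured with PDE inhibitor Ro 20-1724 present during compound exposure; potency is read from the fitted curve at half-maximal effect; % is scaled to controls: 0 for no effect and ±100 for the full control effect; nearly all actives have a fitted effect of over 65% in size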
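Cells, 2000/well, grown 16–24 h in DMEM 10% FBS with 0.5 mg/ml G418, then compounds plus […] (300 uM addition stock), 30 min at 37C. cAMP read by HTRF (cAMP-d2 and anti-cAMP antibody-K in lysis buffer) after 30 min RT.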
RXFP1 ag: RXFP1 (human) receptor agonism; Q9HBX9; HEK293T-RXFP1 cAMP TR-FRET, 30 min; response scale: percent of porcine relaxin response, buffer zero; Potency, µM (series often up to 57.5 µM), for inactives: at the top dose activation, usual class: activators; 370,000 tested, 0.3% active; AID 2676; active = well fitted activation curve with a large enough effect; inconclusive = small, poorly fitted or top-dose-only effect; also: potency is read from the fitted curve at half-maximal effect; % is scaled to controls: 0 for no effect and ±100 for the full control effect; nearly all actives have a fitted effect of over 60% in size
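HEK293T cells stably expressing RXFP1 were pretreated with the PDE4 inhibitor Ro 20174, exposed to compounds for 30 min at 37C, lysed, and cAMP was read by TR-FRET. Data normalized to buffer (basal) and 29 nM porcine relaxin (100%).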
* hit, by the source's call; ? = inconclusive; · = not tested or not shown; + = active, no number; [ ] = remark or other dose. In the library only some 1% were active in any assay of this set; here they are far more common.

SMILES	TSHR antag	gsp agonist	RXFP1 antagonist	gsp antag	RXFP1 ag
O=C(O)c1ccc(NC(=O)c2cccc(S(=O)(=O)Nc3ccc(C(=O)O)cc3)c2)cc1	-16.4	-11.0%	5.3	-3.6%	2.0%
Cn1cc(CNC(=O)c2cc(-c3ccccc3)nc3ccc(Br)cc23)cn1	5.4	28.6%[15.4 µM]	1.0	3.8%	?
COc1ccc(CCN2C(=O)/C(=C\c3ccco3)SC2=S)cc1OC	12.5	4.6%	-77.4*	-4.3%	-0.3%
COc1cc(C2c3c(oc4ccccc4c3=O)C(=O)N2c2ccc(C)cn2)ccc1O (stereo not given)	15.9	-29.7%	-25.3	-1.8%	8.2%
Cc1nnc2c3ccccc3c(Cl)nn12	23.2	25.1µM*	-0.3	5.2%	?
CCn1c2ccccc2c2cc(/C=N/NC(=O)c3cc(O)cc(O)c3)ccc21	-20.1	-2.7%[15.4 µM]	-83.0*	?	3.8%
CCc1cccc(NC(=O)c2cccc3c2C(=O)N(CC2CCCO2)C3)c1 (stereo not given)	-5.5	9.8%	-6.5	35.5µM*	1.3%
CCCCS(=O)(=O)c1oc(-c2ccc(F)cc2)nc1S(=O)(=O)c1ccc(C)cc1	·	·	-71.5*	·	0.0%
COc1ccc(-c2nn(-c3ccccc3)cc2/C=C2/SC(=S)N(CCC(=O)O)C2=O)cc1	-8.5	-5.1%[15.4 µM]	-6.0	31.6µM*	0.5%
COc1ccc(N(CC(=O)Nc2ccc(F)c(F)c2)S(=O)(=O)c2c(C)n[nH]c2C)cc1	-4.5	6.4%	-85.6*	?	-1.9%
COc1cc(/C=N/Nc2nc(N3CCCC3)nc(N3CCCC3)n2)ccc1OCc1ccccc1F	-70.6*	1.0%	4.8	?	-1.1%
CCOC(=O)N1CCN(C(=O)CCCN2C(=O)CSc3nc(C)cc(C)c32)CC1	33.3	17.7%	-13.4	50.1µM*	0.4%
O=C(CCCn1c(=S)[nH]c2cc3c(cc2c1=O)OCO3)NC1CC1	-2.7	0.0%	-71.7*	15.8%	4.1%
CCc1ccc(-n2cnc3cc(C(=O)NCc4ccc(C)cc4)ccc32)cc1	·	·	-10.4	·	-0.3%
CCC1(C)Cc2c(sc3nc(SC)[nH]c(=S)c23)CO1 (stereo not given)	-13.8	?	8.0	-5.8%	25.1µM*
O=C(Nc1ccccc1C(=O)O)c1ccc(NC(=O)C2CCCCC2)cc1	-22.9	6.7%[15.4 µM]	?	31.6µM*	0.6%
CCCn1c(=S)[nH]c2cc(C(=O)N(CCO)Cc3ccccc3)ccc2c1=O	0.3	-13.2%	-74.7*	-27.1%	3.1%
COc1ccc(CCNC(=O)CS(=O)(=O)Cc2nc(-c3cccc(Cl)c3)oc2C)cc1OC	·	·	·	·	5.7%
COc1cccc(CN2C(=O)c3ccccc3Sc3ccc(C(=O)N(C)Cc4ccccc4)cc32)c1	·	·	·	·	4.4%
O=C1C(=O)N(Cc2cccnc2)C(c2ccc(Br)cc2)/C1=C(\O)c1ccc2c(c1)OCCO2 (stereo not given)	-0.3	8.91µM*	-0.3	11.7%	?
Cc1cc(C)c(C#N)c(SCC(=O)Nc2ccc(S(=O)(=O)Nc3onc(C)c3C)cc2)n1	5.6	17.8µM*	·	5.2%	13.7%
O=C1C(=O)N(CCCN2CCOCC2)C(c2ccc(Cl)cc2)/C1=C(\O)c1ccc2c(c1)OCCO2 (stereo not given)	-5.1	11.2µM*	28.9	27.9%	?
OC[C@H]1O[C@@H](n2cnc3cncnc32)[C@H](O)[C@@H]1O	-5.5	·	·	·	·
C=CC[n+]1c(-c2ccc(C)cc2)csc1Nc1c(C)n(C)n(-c2ccccc2)c1=O	-6.1	0.4%[15.4 µM]	?	-5.7%	3.8%
Cc1ccc(CCNC(=O)c2ccc3c(Cl)c4c(nc3c2)CCCC4)cc1	·	·	·	·	4.7%
SMILES	TSHR antag	gsp agonist	RXFP1 antagonist	gsp antag	RXFP1 ag
Cc1noc(C)c1C(=O)OCC(=O)c1c(N)n(CC(C)C)c(=O)n(C)c1=O	13.4	31.6µM*	0.4	19.6%	23.1%
COc1ccc2c(c1)cc1c(=O)n(CC(=O)NCCCc3ccccc3)nc(C)n12	·	·	-2.0	·	0.4%
CC(C)(C)OC(=O)NCCCCCc1cn([C@@H](CO)C(=O)NCCCCCCCCCCC(=O)N2CCN(C(=O)OC(C)(C)C)CC2)nn1	-95.3*	·	·	?	-0.4%
COc1ccccc1CN1CCC(CNC(=O)c2cnn(-c3ccc(Cl)cc3)c2C2CCN(C(=O)OC(C)(C)C)CC2)CC1	·	·	-61.1*	·	3.6%
CC(C)S(=O)(=O)c1csc(C(=O)Nc2ccc(F)cc2)c1N	-9.9	-6.2%[15.4 µM]	-5.9	+	3.3%
COc1ccccc1Nc1c2c(nc3ccc(NC(=O)c4ccccc4F)cc13)CCCC2	·	·	-66.1*	·	2.3%
CSc1nnc2c3ccccc3n(CCc3ccccc3)c2n1	-1.8	?	7.2	?	0.8%
COc1ccc(Br)cc1/C=N/NC(=O)CN1CCCCC1	-121.8*	-23.7%	-0.6	6.3%	0.0%
O=C(CCCn1c(=O)c2sccc2n(Cc2ccc(Cl)cc2)c1=O)NCc1ccc2c(c1)OCO2	·	·	-13.5	·	2.9%
O=C(Cc1ccc(F)cc1)N/N=C/c1ccccn1	2.5	-29.0%	4.3	13.5%	2.0%
CCOc1cc(-c2ccc(OC(=O)c3ccccc3Cl)c(OC)c2)cc(=O)c2c(C)oc(C)c12	·	·	-73.0*	·	-0.7%
Clc1ccccc1/C=C/C=N/Nc1nc(N2CCOCC2)nc(N2CCOCC2)n1	-14.5	-7.3%[15.4 µM]	-23.3	12.6µM*	-1.0%
O=C(NCc1cccc(Cl)c1)c1cc(COc2ccc3ncccc3c2)on1	-49.2	-2.8%[15.4 µM]	-6.7	35.5µM*	-2.5%
COc1ccccc1N1CCN(CC(O)COc2cc(C)cc(C)c2)CC1 (stereo not given)	·	·	-5.8	·	-1.1%
C[C@@H](O)[C@H]1C(=O)N2C(C(=O)O)=C(SCCN=CN)C[C@H]12	-6.5	·	11.5	·	·
CCC1CN(C(=O)N2CCC(C(=O)N(C)Cc3ccccc3)CC2)c2ccccc2O1 (stereo not given)	·	·	-4.0	·	-0.6%
COc1cc(C2C(=O)N(C3CCCCCC3)CC(=O)N2CCc2ccccc2)ccc1OC(C)C (stereo not given)	·	·	7.0	·	1.6%
Fc1ccc(CN2CCN(c3ncnc4scc(-c5ccc(F)cc5)c34)CC2)cc1	0.1	1.2%	-67.9*	-13.5%	-1.5%
Cc1ccc(OCC(=O)Nc2ccccc2C(=O)OCc2cc(=O)n3ccsc3n2)cc1C	·	·	-15.8	·	?
CCC(=O)Nc1ccc(N2CCN(C(=O)c3cccs3)CC2)cc1	-6.0	3.1%	1.5	-21.2%	1.0%
O=C(CN1C(=O)COc2ccc(S(=O)(=O)N3CCCCCC3)cc21)N1CCN(c2ccc(F)cc2)CC1	·	·	·	·	-2.4%
CC1(CCc2ccccc2)NC(=O)N(CC(=O)N2CCc3ccccc32)C1=O (stereo not given)	·	-1.3%	2.5	·	·
CCCOc1ccc(NC(=O)CC2C(=O)N(c3ccccc3)C(=O)N2CCC(C)C)cc1 (stereo not given)	·	·	-9.0	·	-0.5%
CCC1(c2cnc[nH]2)Cc2ccccc2C1	·	·	-2.0	·	·
CCOC(=O)c1sc(NC(=O)c2ccc(Br)o2)cc1C	2.6	7.4%	-62.6*	-9.9%	-1.2%
Cc1ccc(NC2=NCC(=O)N2C2CCCC2)cc1C	-1.5	-30.0%[15.4 µM]	-68.9*	2.6%	-1.6%
O=C(NC(=S)Nc1ccc2oc(-c3ccncc3)nc2c1)c1ccccc1F	5.2	0.3%	6.3	31.6µM*	-2.4%
Cc1ccc(-c2nc3cc(N)ccc3o2)cc1	-4.4	?	8.2	4.5%	13.0%
